Results reported in PubChem BioAssay AID1030 (National Center for Advancing Translational Sciences (NCATS), 2008).
Screen size: about 220,000 compounds; about 16,000 (7.3%) were called active. Another 25% or so got no clear call; they are omitted. The call rests on the fitted dose curve; in most records, active means well fitted inhibition curve with a large enough effect (not every such curve was filed as active); inconclusive means small, poorly fitted or top-dose-only effect, or another doubt; inactive means no such curve, though single readings can be large or run the other way. Many of the other results were omitted from the sample, so actives are more common in it than they were.

target: Aldehyde dehydrogenase 1A1 (Homo sapiens) (UniProt P00352); test: qHTS Assay for Inhibitors of Aldehyde Dehydrogenase 1 (ALDH1A1); conditions: Purified ALDH1A1, NADH fluorescence, propionaldehyde substrate; series mostly up to 75.3 µM; activity, negative = inhibition: at the top concentration;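 on activity, negative = inhibition: plate controls were no enzyme wells and a reference inhibitor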
Potency means the concentration at half of the fitted maximal effect.

Sequence of Aldehyde dehydrogenase 1A1 (Homo sapiens) (P00352 whole entry, looked up): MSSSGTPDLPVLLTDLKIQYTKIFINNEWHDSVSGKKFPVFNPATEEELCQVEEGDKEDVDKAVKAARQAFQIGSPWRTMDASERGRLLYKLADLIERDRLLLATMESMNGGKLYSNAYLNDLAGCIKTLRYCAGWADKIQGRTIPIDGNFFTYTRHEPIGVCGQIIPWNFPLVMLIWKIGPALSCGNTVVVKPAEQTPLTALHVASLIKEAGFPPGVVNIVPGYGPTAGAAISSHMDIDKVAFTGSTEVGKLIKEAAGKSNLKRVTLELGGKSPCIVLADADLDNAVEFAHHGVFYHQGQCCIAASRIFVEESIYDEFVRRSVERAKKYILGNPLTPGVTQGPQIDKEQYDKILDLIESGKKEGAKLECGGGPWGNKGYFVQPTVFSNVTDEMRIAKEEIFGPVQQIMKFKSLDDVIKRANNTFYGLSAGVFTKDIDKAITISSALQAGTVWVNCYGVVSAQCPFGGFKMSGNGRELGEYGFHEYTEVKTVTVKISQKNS

| SMILES | activity, negative = inhibition | Potency |
| --- | --- | --- |
| CN(/C(=N/S(=O)(=O)c1cccs1)c1ccccc1)c1ccc(O)cc1 | -1.07% (inactive) |  |
| NC(N)=Nc1nc2ccc(Br)cc2c(=O)[nH]1 | 11.2% (inactive) |  |
| CCC(C)(C)n1nnnc1C(c1cccs1)N1CCN(Cc2ccccc2)CC1 (stereo not given) | -3.94% (inactive) |  |
| CCOc1ccc2c(c1)cc(CN(C(=O)CC)C1CCCCC1)c1nnnn12 |  | 31.6 µM (active) |
| COc1cc(C(=O)N2C(=O)c3cccc(N)c3C2=O)cc(OC)c1OC | -4.58% (inactive) |  |
| CCOc1ccc(C(CC(=O)O)NC(=O)C23CC4CC(CC(C4)C2)C3)cc1OC (stereo not given) | 3.06% (inactive) |  |
| O=[N+]([O-])c1ccccc1N/N=C1\CCc2ccccc21 | 3.37% (inactive) |  |
| COc1cccc(NC(=O)C(Sc2nnnn2C)c2ccccc2)c1 (stereo not given) | 5.1% (inactive) |  |
| CCCn1c(SCC(=O)N2CCc3ccccc32)nnc1-c1ccncc1 | -2.33% (inactive) |  |
| Cc1cccc(C(=O)Nc2ccccc2C(=O)NCc2cccnc2)c1 | 3.55% (inactive) |  |
| O=C(Nc1ccc(Cl)cc1)N1CCc2[nH]c3ccccc3c2C1 | 3.97% (inactive) |  |
| CC(C)n1c(-c2ccncc2)n[nH]c1=S | -10.3% (inactive) |  |
| Cc1ccc(-c2cc(C(=O)NN)n[nH]2)o1 | 9.31% (inactive) |  |
| Nc1c(C(=O)NCc2ccccc2)nnn1Cc1cccc(Cl)c1 | 14.8% (inactive) |  |
| Oc1ccc(-c2nncn2-c2ccccc2)cc1 | -7.56% (inactive) |  |
| N=C1C(c2nc3ccccc3s2)=C(O)CN1NC(=O)c1ccc([N+](=O)[O-])cc1 |  | 1.78 µM (active) |
| COc1ccc(-c2c(C)cc3oc(=O)cc(-c4ccccc4)c3c2C)cc1F | 1.38% (inactive) |  |
| CSc1nc(O)c(Cc2ccccc2)c(=O)[nH]1 | -0.847% (inactive) |  |
| O=C(/C=C/NNC(=O)c1cccc(Br)c1)c1ccccc1 |  | 2.82 µM (active) |
| N/C(=N\OC(=O)c1ccc([N+](=O)[O-])cc1)c1ccccn1 | 13.7% (inactive) |  |
| O=C(CCCOc1ccc(Cl)cc1Cl)NNC(=O)C1CCC1 | 1.22% (inactive) |  |
| Cc1cc(C(=O)OCC(=O)c2c(N)n(C)c(=O)n(C)c2=O)c(C)o1 | -5.4% (inactive) |  |

| SMILES | activity, negative = inhibition | Potency |
| --- | --- | --- |
| Cc1cc(C(=O)COC(=O)c2cccs2)c(C)n1-c1c(C)n(C)n(-c2ccccc2)c1=O |  | 20 µM (active) |
| O=c1cc(O)nc(SCc2ccccc2Cl)[nH]1 | 1.42% (inactive) |  |
| Cc1ccc(N=Nc2c(C)[nH]n(-c3ccccc3)c2=O)cc1 | -5.84% (inactive) |  |
| CCn1c(CNc2ccc(OC)cc2)nnc1SCC(=O)c1ccc(OC)cc1 |  | 0.199 µM (active) |
| CSc1ccc(CN(C)CC(=O)NCc2ccc(F)cc2)cc1 | -7.51% (inactive) |  |
| Cc1ccc2nc(-c3ccncc3)cc(C(=O)Nc3ccc4c(c3)OCCO4)c2c1 | -5.9% (inactive) |  |
| CCOC(=O)c1cc2c(nc1NC(=S)Nc1ccccc1)CC(C)(CC)OC2 (stereo not given) |  | 12.6 µM (active) |
| Cc1[nH][nH]c(=O)c1N=Nc1ccccc1 | 8.64% (inactive) |  |
| COC(=O)CC1=NN(c2nc(C)cc(C)n2)C(=O)C1 | 2.76% (inactive) |  |
| CCOC(=O)NCc1ccc2c(c1)OCO2 | 4.82% (inactive) |  |
| Cc1cc2c(c(=O)n1Cc1ccco1)C(c1ccccc1)C(C#N)=C(N)O2 (stereo not given) | 5.32% (inactive) |  |
| COc1cccc(CNC(=O)Cc2csc(Nc3nc(=S)[nH]c4ccccc34)n2)c1 | 3.37% (inactive) |  |
| Cc1ccc(S(=O)(=O)NC(=O)Nc2nc(-c3ccc(F)c(F)c3)cs2)cc1 | 4.72% (inactive) |  |
| CC(=O)c1ccc(OCCN2CCOCC2)cc1 |  | 25.1 µM (active) |
| Cc1cc(C(F)(F)F)c(C#N)c(SCC(=O)NC2CC2)n1 | 10.4% (inactive) |  |
| CCn1c(Cc2cccs2)nnc1SCC(=O)c1ccc(C)cc1 |  | 22.4 µM (active) |
| NCCCC[C@@H]1NC(=O)[C@H](CCC(=O)O)NC(=O)c2cc([N+](=O)[O-])cc(I)c2NCC[C@@H](C(N)=O)NC1=O | -5.03% (inactive) |  |
| COc1ccc(CCN(C)CCN2C(=O)c3ccccc3C2=O)cc1OC | 0.416% (inactive) |  |
| COc1ccccc1CSc1ncc(-c2ccc([N+](=O)[O-])cc2)[nH]1 |  | 28.2 µM (active) |
| COc1ccc2c(CC(=O)OCC(=O)NC(N)=O)coc2c1 | -5.14% (inactive) |  |
| Nc1ccc(Oc2ccc(Cl)cc2)cc1 | -10.1% (inactive) |  |
| O=C(Nc1ccccc1C(=O)N1CCOCC1)c1ccc(Cl)cc1 | 5.03% (inactive) |  |

| SMILES | activity, negative = inhibition | Potency |
| --- | --- | --- |
| COC(C)C(C(=O)OCC1=CCN2CC[C@H](O)[C@@H]12)C(C)C (stereo not given in full) | 10.3% (inactive) |  |
| Cc1ccnc(NC(=O)c2ccc(Cl)c([N+](=O)[O-])c2)c1 | 2.29% (inactive) |  |
| CC1=NNC(=O)C1CCC(=O)N/N=C\c1ccc(Cl)c(Cl)c1 (stereo not given) | 7.58% (inactive) |  |
| CNC(=O)c1[nH]cnc1C(=O)N[C@@H](CC(C)C)C(=O)OCc1ccccc1 | 4.76% (inactive) |  |
| CSc1sc(C(=O)NC(=O)NCc2cccnc2)c(C)c1-c1ccon1 | -1.45% (inactive) |  |
| COC(=O)C1=C(C)N(c2ccc(C)cc2)/C(=C/c2ccc(O)cc2)C1=O | 1.55% (inactive) |  |
| O=C(CC1NCCNC1=O)Nc1ccc(Oc2ccccc2)cc1 (stereo not given) |  | 20 µM (active) |
| Cc1nc2cc(NC(=O)NC3CC3)ccc2n1C | -9.58% (inactive) |  |
| CC(=O)N/N=C(\C)c1ccc(Br)cc1Br | 12% (inactive) |  |
| COc1cc(Cl)c(S(=O)(=O)n2cnc(C)c2)cc1Cl | 10.4% (inactive) |  |
| O=C1CCC(=O)N1c1ccc(NCCc2ccccc2F)c([N+](=O)[O-])c1 | 8.56% (inactive) |  |
| CSc1ccc(S(=O)(=O)NCc2ccc(Cl)cc2)cc1 |  | 22.4 µM (active) |
| CC(CCn1cccn1)NC(=O)CCc1nnc(CCc2ccccc2)o1 (stereo not given) | 0.243% (inactive) |  |
| CN(CC(=O)NCCc1ccccn1)S(=O)(=O)c1ccc(Cl)cc1 | -1.89% (inactive) |  |
| Cn1c(Cc2cccc3ccccc23)nnc1SCC(=O)N1CCN(c2cccc(Cl)c2)CC1 | -8.34% (inactive) |  |
| CCOC(=O)COc1cc(O)c2c(=O)cc(-c3ccccc3)oc2c1 | -1.95% (inactive) |  |
| Nc1ncnc(Nc2cccc(Cl)c2Cl)n1 | -11.2% (inactive) |  |
| O=C(CSc1ccc(-c2ccco2)nn1)NCc1ccc2c(c1)OCO2 |  | 3.55 µM (active) |
| CCCCC1=CC2=CC(=O)C(C)(OC(=O)CC)C(=O)C2=CN1CCCOC(C)C (stereo not given) | -5.05% [at 13.5 µM] (inactive) |  |
| O=C(c1cccc(F)c1)N1CCC2(CC1)CCN(c1ccccc1)CC2 | -3.17% (inactive) |  |
| O=C(Cc1ccc(F)cc1)N/N=C/c1ccc2c(c1)OCO2 | -2.31% (inactive) |  |
